Test results from the supplement of paper PMC8007513.
Structures can show the parent of a compound that is named as a salt. ± gives the standard error. About 130 (10%) of roughly 1,300 compounds showed an effect of 50% or more. For the sample, strong results were picked, then their nearest neighbours and some compounds at random.

System: Trichoderma virens ATCC 9645
Test: growth yield (OD600) with compound + IPBC relative to untreated control; higher = less growth inhibition
Conditions: compound concentration: 100 uM, IPBC concentration: 200 ng/ml
How it was run: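 Library compounds (100 μM final), with or without a co-applied biocide (200 ng ml^−1), were added to 100 μl aliquots of Trichoderma virens ATCC 9645 spores at 15,000 spores ml^−1 in potato dextrose broth. Cultures were grown at 30 °C in 96-well plates, and OD600 was measured at 40 h and 72 h. Each growth value is a mean of duplicate screens, expressed relative to the control with neither agent.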

Row | SMILES | growth yield (40 h) | growth yield (72 h)
1 | CCCCCNC(=N)N/N=C/c1c[nH]c2ccc(OC)cc12 [Tegaserod maleate] + CCCCNC(=O)OCC#CI [3-iodo-2-propynyl butylcarbamate (IPBC)] | 5.4% | 5.24 ± 0.21%
2 | Cc1cccc(C)c1NC(=O)CN1CCN(CCCC(c2ccc(F)cc2)c2ccc(F)cc2)CC1 [Lidoflazine] + CCCCNC(=O)OCC#CI [3-iodo-2-propynyl butylcarbamate (IPBC)] | 10.3 ± 1.1% | 78.6 ± 7.7%
3 | COc1ccccc1Oc1c(NS(=O)(=O)c2ccc(C(C)(C)C)cc2)nc(-c2ncccn2)nc1OCCO [Bosentan] + CCCCNC(=O)OCC#CI [3-iodo-2-propynyl butylcarbamate (IPBC)] | 117 ± 2.4% | 114 ± 5.8%
4 | CC(C)(C)NCC(O)COc1cccc2c1CC(O)C(O)C2 (stereo not drawn) [Nadolol] + CCCCNC(=O)OCC#CI [3-iodo-2-propynyl butylcarbamate (IPBC)] | 102 ± 19% | 100 ± 10%
5 | CN1CCN(CCCN2c3ccccc3Sc3ccc(S(=O)(=O)N(C)C)cc32)CC1 [Thioproperazine dimesylate] + CCCCNC(=O)OCC#CI [3-iodo-2-propynyl butylcarbamate (IPBC)] | 37.8 ± 0.95% | 97.1 ± 5%
6 | O=c1n(CCCN2CCN(c3cccc(Cl)c3)CC2)nc2ccccn12 [Trazodone hydrochloride] + CCCCNC(=O)OCC#CI [3-iodo-2-propynyl butylcarbamate (IPBC)] | 51 ± 1.1% | 86.1 ± 0.94%
7 | Clc1ccc2c(c1)C(N1CCNCC1)=Nc1ccccc1O2 [Amoxapine] + CCCCNC(=O)OCC#CI [3-iodo-2-propynyl butylcarbamate (IPBC)] | 81.3 ± 6% | 99.9 ± 7%
8 | CSc1ccc2c(c1)N(CCC1CCCCN1C)c1ccccc1S2 (stereo not drawn) [Thioridazine hydrochloride] + CCCCNC(=O)OCC#CI [3-iodo-2-propynyl butylcarbamate (IPBC)] | 3.81 ± 0.64% | 2.94 ± 0.21%
9 | CN1CCC[C@@H]1CCO[C@](C)(c1ccccc1)c1ccc(Cl)cc1 [Clemastine fumarate] + CCCCNC(=O)OCC#CI [3-iodo-2-propynyl butylcarbamate (IPBC)] | 53.2 ± 1.8% | 92.4 ± 0.94%
10 | CC(CN(C)C)CN1c2ccccc2Sc2ccccc21 (stereo not drawn) [Trimeprazine tartrate] + CCCCNC(=O)OCC#CI [3-iodo-2-propynyl butylcarbamate (IPBC)] | 71.5 ± 3.8% | 92 ± 3.9%
11 | COc1ccc2c(c1)N(C[C@H](C)CN(C)C)c1ccccc1S2 [Methotrimeprazine maleat salt] + CCCCNC(=O)OCC#CI [3-iodo-2-propynyl butylcarbamate (IPBC)] | 76.4 ± 1.4% | 92.61 ± 0.32%
12 | OCCN1CCN(CCCN2c3ccccc3C=Cc3ccccc32)CC1 [Opipramol dihydrochloride] + CCCCNC(=O)OCC#CI [3-iodo-2-propynyl butylcarbamate (IPBC)] | 69.57 ± 0.64% | 92.4 ± 3%
13 | CN(C)CCCN1c2ccccc2Sc2ccc(Cl)cc21 [Chlorpromazine hydrochloride] + CCCCNC(=O)OCC#CI [3-iodo-2-propynyl butylcarbamate (IPBC)] | 52.4 ± 4.1% | 87.2 ± 2.2%
14 | CN1CCN(CCCN2c3ccccc3Sc3ccc(Cl)cc32)CC1 [Prochlorperazine dimaleate] + CCCCNC(=O)OCC#CI [3-iodo-2-propynyl butylcarbamate (IPBC)] | 3.18% | 2.73 ± 0.21%
15 | CO/N=C1\CN(c2nc3c(cc2F)c(=O)c(C(=O)O)cn3C2CC2)CC1CN (stereo not drawn) [Gemifloxacin mesylate] + CCCCNC(=O)OCC#CI [3-iodo-2-propynyl butylcarbamate (IPBC)] | 103 ± 17% | 104 ± 11%
16 | COc1ccccc1OCC(O)CN1CCN(CC(=O)Nc2c(C)cccc2C)CC1 (stereo not drawn) [Ranolazine] + CCCCNC(=O)OCC#CI [3-iodo-2-propynyl butylcarbamate (IPBC)] | 89.7 ± 2.4% | 94.2 ± 2.7%
17 | N[C@@H]1CONC1=O [D-cycloserine] + CCCCNC(=O)OCC#CI [3-iodo-2-propynyl butylcarbamate (IPBC)] | 86.2 ± 1.1% | 90.3 ± 1.8%
18 | CC(C)(C)NC[C@H](O)COc1ccccc1C1CCCC1 [Penbutolol sulfate] + CCCCNC(=O)OCC#CI [3-iodo-2-propynyl butylcarbamate (IPBC)] | 74.8 ± 6.2% | 91.56 ± 0.73%
19 | CNCC(O)c1ccc(OC(=O)C(C)(C)C)c(OC(=O)C(C)(C)C)c1 (stereo not drawn) [Dipivefrin hydrochloride] + CCCCNC(=O)OCC#CI [3-iodo-2-propynyl butylcarbamate (IPBC)] | 79.4 ± 1.3% | 88.83 ± 0.1%
20 | O=C1CCC(N2C(=O)c3ccccc3C2=O)C(=O)N1 (stereo not drawn) [Thalidomide] + CCCCNC(=O)OCC#CI [3-iodo-2-propynyl butylcarbamate (IPBC)] | 95.3 ± 3.2% | 101 ± 4.4%
21 | CC12CC3CC(C)(C1)CC(N)(C3)C2 [Memantine Hydrochloride] + CCCCNC(=O)OCC#CI [3-iodo-2-propynyl butylcarbamate (IPBC)] | 109 ± 3% | 108 ± 4.2%
22 | CN(C)CCCN1c2ccccc2CCc2ccc(Cl)cc21 [Clomipramine hydrochloride] + CCCCNC(=O)OCC#CI [3-iodo-2-propynyl butylcarbamate (IPBC)] | 59.6 ± 1.4% | 93.2 ± 2%
23 | CN1CCCCC1CCN1c2ccccc2Sc2ccc([S+](C)[O-])cc21 (stereo not drawn) [Mesoridazine besylate] + CCCCNC(=O)OCC#CI [3-iodo-2-propynyl butylcarbamate (IPBC)] | 72.6 ± 2.4% | 89.25 ± 0.52%
24 | c1ccc2[nH]c(-c3cscn3)nc2c1 [Tiabendazole] + CCCCNC(=O)OCC#CI [3-iodo-2-propynyl butylcarbamate (IPBC)] | 4.7652 ± 1.4e-15% | 3.3561 ± 1.3e-15%
25 | OCCN1CCN(CCCN2c3ccccc3Sc3ccc(Cl)cc32)CC1 [Perphenazine] + CCCCNC(=O)OCC#CI [3-iodo-2-propynyl butylcarbamate (IPBC)] | 4.29 ± 0.48% | 2.94 ± 0.42%
26 | O=C1NCN(c2ccccc2)C12CCN(CCCC(c1ccc(F)cc1)c1ccc(F)cc1)CC2 [Fluspirilen] + CCCCNC(=O)OCC#CI [3-iodo-2-propynyl butylcarbamate (IPBC)] | 99.4 ± 6.3% | 118 ± 4.2%
27 | C[C@]12CCC(=O)C(O)=C1CC[C@@H]1[C@@H]2CC[C@]2(C)C(=O)CC[C@@H]12 [Formestane] + CCCCNC(=O)OCC#CI [3-iodo-2-propynyl butylcarbamate (IPBC)] | 71.5 ± 3.8% | 91.2 ± 1.1%
28 | COc1ccc2[nH]cc(CCNC(C)=O)c2c1 [Melatonin] + CCCCNC(=O)OCC#CI [3-iodo-2-propynyl butylcarbamate (IPBC)] | 82.9 ± 4.1% | 92.3 ± 4%
29 | CCOC(=O)[C@@](C)(N)Cc1ccc(O)c(O)c1 [Methyldopate hydrochloride] + CCCCNC(=O)OCC#CI [3-iodo-2-propynyl butylcarbamate (IPBC)] | 110 ± 6% | 106 ± 6.2%
